According to the supplement of paper PMC6555819:

Assays:
Test in all cases: PBM binding z-score (relative to random genomic background probes); higher = stronger binding; sequences stand for … in GC…GCGATTGACAGCGTAGAATGAAGG
[1] = test system: FXR:RXRa (NR concentration 270 nM, RXRa partner concentration 90 nM)
Procedure, shortened: (§1)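 Binding z-scores were set against random background probes. The data came from custom Agilent 4×180K protein-binding microarrays carrying double-stranded probes with 34-nt variable regions, incubated 1 h with ligand-free nuclear receptor dimers. Partner-specific antibodies detected binding, and scanned fluorescence was regression-normalized.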

[2] = test system: LXRa:RXRa (NR concentration 270 nM, RXRa partner concentration 90 nM)
Procedure, shortened: as §1

[3] = test system: LXRa homodimer (NR concentration 270 nM)
Procedure, shortened: as §1

[4] = test system: LXRb:RXRa (NR concentration 270 nM, RXRa partner concentration 90 nM)
Procedure, shortened: as §1

[5] = test system: LXRb homodimer (NR concentration 270 nM)
Procedure, shortened: as §1

[6] = test system: PPARa:RXRa (NR concentration 270 nM, RXRa partner concentration 90 nM)
Procedure, shortened: as §1

[7] = test system: PPARg:RXRa (NR concentration 180 nM, RXRa partner concentration 90 nM)
Procedure, shortened: as §1

[8] = test system: PPARg:RXRa 270nM:90nM, anti-RXR (NR concentration 270 nM, RXRa partner concentration 90 nM)
Procedure, shortened: as §1

[9] = test system: PPARg:RXRa 30nM:10nM, anti-RXR (NR concentration 30 nM, RXRa partner concentration 10 nM)
Procedure, shortened: as §1

[10] = test system: PPARg:RXRa 90nM:30nM, anti-RXR (NR concentration 90 nM, RXRa partner concentration 30 nM)
Procedure, shortened: as §1

[11] = test system: PPARg:RXRa DBDmut IVT, anti-RXR (DBD mutation: RXRa K156A/R161A, NR concentration 270 nM, RXRa partner concentration 90 nM)
Procedure, shortened: as §1

[12] = test system: PPARg:RXRa IVT, anti-PPARg (NR concentration 270 nM, RXRa partner concentration 90 nM)
Procedure, shortened: as §1

[13] = test system: PPARg DBDmut:RXRa IVT, anti-PPARg (DBD mutation: PPARg1 K132A/R137A, NR concentration 270 nM, RXRa partner concentration 90 nM)
Procedure, shortened: as §1

[14] = test system: PPARg DBDmut IVT, anti-PPARg (DBD mutation: PPARg1 K132A/R137A, NR concentration 270 nM)
Procedure, shortened: as §1

[15] = test system: PPARg homodimer (NR concentration 180 nM)
Procedure, shortened: as §1

[16] = test system: PXR:RXRa (NR concentration 270 nM, RXRa partner concentration 90 nM)
Procedure, shortened: as §1

[17] = test system: PXR homodimer (NR concentration 270 nM)
Procedure, shortened: as §1

[18] = test system: RARa:RXR (NR concentration 270 nM, RXRa partner concentration 90 nM)
Procedure, shortened: as §1

[19] = test system: RARa homodimer (NR concentration 270 nM)
Procedure, shortened: as §1

[20] = test system: RARb:RXRa (NR concentration 270 nM, RXRa partner concentration 90 nM)
Procedure, shortened: as §1

| Sequence | PBM binding z-score [1] | PBM binding z-score [2] | PBM binding z-score [3] | PBM binding z-score [4] | PBM binding z-score [5] | PBM binding z-score [6] | PBM binding z-score [7] | PBM binding z-score [8] | PBM binding z-score [9] | PBM binding z-score [10] | PBM binding z-score [11] | PBM binding z-score [12] | PBM binding z-score [13] | PBM binding z-score [14] | PBM binding z-score [15] | PBM binding z-score [16] | PBM binding z-score [17] | PBM binding z-score [18] | PBM binding z-score [19] | PBM binding z-score [20] |
| --- | --- | --- | --- | --- | --- | --- | --- | --- | --- | --- | --- | --- | --- | --- | --- | --- | --- | --- | --- | --- |
| TCTTGTAGATCCAAGGTTAAGAAAGCCGAAGCCT | 0.319 | 0.55 | -0.254 | 0.993 | -0.378 | 1.65 | 1.15 | 3.41 | 3.23 | 3.55 | 1.7 | 0.596 | 0.181 | 0.325 | 0.227 | 0.966 | 0.261 | 1.18 | -0.206 | 0.88 |
| TAGCCTAGGTCATGGGCCAGTATACCACGCGAAC | 4.32 | 3.28 | 0.195 | 2.24 | -0.333 | 4.04 | 3.78 | 3.66 | 0.829 | 2.59 | 1.08 | 2.99 | 0.0326 | -0.324 | 1.77 | 1.62 | -0.133 | 2.54 | -0.386 | 3.7 |
| TCCTGTAGATCAATAGAGGTTAAGAAAGTGCGCT | 0.952 | 3.56 | 0.803 | 1.93 | 0.0925 | 1.74 | -0.0634 | 1.63 | 2.77 | 2.39 | 1.98 | 0.459 | 0.335 | 0.281 | 0.185 | 2.91 | 0.378 | 1.59 | 0.54 | 0.925 |
| CCTTCTGGGCCAAGGTCATTGATCAGTCAAAGCA | 2.83 | 2.99 | 0.639 | 2.84 | -0.27 | 3.75 | 3.12 | 4.15 | 1.37 | 3.57 | 3.79 | 4.03 | -0.283 | -0.969 | 1.45 | 3.33 | 1.12 | 3.11 | -0.215 | 3.39 |
| AATACAGGGTCATCGAAGGCCAGAGTACGCACAG | 6.84 | 6.3 | 1.75 | 4.59 | 1.53 | 5.67 | 6.5 | 6.11 | 2.56 | 4.66 | 2.6 | 4.19 | 1.28 | 0.988 | 2.16 | 5.22 | 0.967 | 4.45 | 0.641 | 4.32 |
| CCTATTAATTGACCATAAGGGCAACCGAAGCTCG | 0.865 | 0.6 | 1.66 | 0.747 | 0.711 | 0.737 | 0.586 | 0.878 | 0.302 | 0.73 | 0.352 | 0.562 | 0.908 | 0.978 | 2.66 | 0.673 | 1.92 | 1.11 | 3.76 | 1.42 |
| ACTAGCAGGCCAAGTTTGGGACACTCAAACAAAG | -0.139 | -0.665 | -0.588 | -0.515 | -0.807 | -0.478 | 0.0502 | -0.814 | -0.775 | -0.548 | 0.573 | 0.235 | -0.681 | -1.33 | -0.893 | -0.655 | -0.694 | -0.143 | -0.864 | 0.366 |
| TCGAGTAGGTTACCAATGGGACATTCAGCTTTCT | 0.203 | 1.04 | -0.603 | 0.366 | -0.806 | 0.841 | 0.563 | 1.2 | 1.11 | 1.08 | 2.84 | 2.43 | -0.217 | 0.266 | -0.26 | 0.0751 | -0.84 | 0.149 | -0.599 | 0.695 |
| TTACCAAGCTGAAGGTCGTTGATCCCTCTGTAGA | 1.61 | 1.68 | -0.245 | 1.04 | -0.907 | 1.03 | 0.527 | 2.36 | 0.492 | 1.8 | -0.256 | -0.224 | -1.71 | -1.67 | -0.217 | 1 | -0.159 | 0.87 | -1.08 | 0.656 |
| TTATATAGGTAAATGCTAGGTGAAAGTCCGATCT | 0.733 | 0.69 | 0.375 | 0.64 | 0.108 | 2.18 | 2.61 | 2.59 | 1.97 | 2.34 | 6.27 | 5.32 | 1.86 | 2.12 | 1.28 | 0.481 | 0.535 | 0.686 | 1.58 | 0.351 |
| AGAATGAGGTTATCCGTAGATCAGGGAAGAAAGT | 2.59 | 2.06 | -0.212 | 1.57 | -0.253 | 3.44 | 1.63 | 2.05 | 0.418 | 1.32 | 3.68 | 2.42 | 0.156 | 1.03 | 0.547 | 1.17 | 0.231 | 1.76 | 0.02 | 1.66 |
| ACAGACAGGTGATAAAGGTAACTCAGGCTATCAT | -0.11 | -0.0181 | -0.44 | 0.128 | -0.23 | 0.763 | 1.15 | 1.47 | 0.377 | 1.35 | -0.135 | 0.46 | -0.885 | -0.537 | 0.207 | -0.0528 | 0.0239 | 0.267 | -0.124 | 0.423 |
| CCTACTGGGCCATTCACAGGTCATTGATCATATG | 0.864 | 2.27 | 4.05 | 2.21 | -0.0927 | 2.62 | 1.27 | 2.04 | 0.468 | 1.3 | 4.38 | 4.07 | 0.164 | 0.233 | 1.37 | 2.11 | 0.599 | 2.4 | 0.567 | 2.03 |
| TGAATGAGGTTGTAAGATCAGGGAACGTTGCAAA | -0.0998 | -0.208 | -0.429 | -0.35 | 0.0245 | 0.282 | -0.0383 | 0.349 | 0.261 | 0.21 | -0.831 | -0.0172 | 0.744 | -0.354 | -0.324 | -0.125 | -0.318 | 0.203 | -0.183 | 0.0234 |
| TAGCCTAGGTCATTCAGGGGCCAGTACAGAAAGC | 4.86 | 4.11 | 0.86 | 3.16 | 0.986 | 3.6 | 2.29 | 2.39 | 0.132 | 1.25 | 1.84 | 2.77 | -0.186 | 0.258 | 1.6 | 2.52 | -0.228 | 3.86 | -0.153 | 3.9 |
